Test results published in PubChem BioAssay AID463173 (ICCB-Longwood Screening Facility, Harvard Medical School, 2010).
In all, about 52,000 compounds went through this assay and about 4,300 (8.3%) were called active. Rule as the data show it: active = survival mostly below about 52% (no sharp cut-off); inactive = mostly above about 56%. What follows is part of a selection rich in actives, with near analogues and random picks from the rest.

What follows are compounds tested on DeltatarO mutant (assay: S. aureus survival, RN4220 and DeltatarO strains – OD600, teichoic acid synthesis inhibitors, primary screen (AID 463173)). Conditions: S. aureus RN4220 wild type/DeltatarO growth, OD600, 18 h, stronger effect = lower value, screened at 18.75 µg/mL (by protocol).
CC1=C(C(=O)NCc2cccc(F)c2)C2(CCCCCC2)OC1=O was tested, and the survival was 55% (inactive).
With CCOc1ccc(CN(C(=O)c2nc(SC)ncc2Cl)C2CCS(=O)(=O)C2)cc1 (stereo not drawn) the survival was 88% (inactive).
In the case of Cc1ccc(Cn2c(C(=O)NCc3ccccc3Cl)cc3sccc32)cc1, the survival was 86% (inactive).
With CCOc1ccc(S(=O)(=O)c2cc3cccc(OCC)c3oc2=O)cc1 the survival was 100% (inactive).
CCC(=O)N1CCc2cc(CNC(=O)C(CC)c3ccccc3)ccc21 (stereo not drawn) was tested, and the survival was 92% (inactive).
Cc1cccc(OCc2nnc(SCC(=O)N3c4ccccc4CCc4ccccc43)o2)c1 was tested, and the survival was 99% (inactive).
With COc1ccc(N(CC(=O)Nc2cccc(Cl)c2C)S(=O)(=O)c2c(C)nn(C)c2C)cc1 the survival was 62% (inactive).
For Cc1ccc(NC(=O)c2ccc(Cl)cc2Cl)c(C(=O)c2ccccc2)c1, the survival was -1% (active).
In the case of COc1ccc(-n2nnc(-c3nsc(NC(=O)c4cccc(C)c4)n3)c2C)cc1OC, the survival was 88% (inactive).
With CCCn1c2ccccc2c2cnn(CC(=O)NC(CCSC)C(=O)OC)c(=O)c21 (stereo not drawn) the survival was 124% (inactive).
With Cc1cc(C)c(Cn2c(=O)n(CCC(=O)NCc3ccc4c(c3)OCO4)c(=O)c3ccccc32)c(C)c1 the survival was 108% (inactive).
In the case of O=C(Nc1ccc2nsnc2c1)C1CC1, the survival was 89% (inactive).
With C=CCc1ccc(OCc2ccc(C(=O)Nc3ccc(NC(C)=O)cc3)o2)c(OC)c1 the survival was 121% (inactive).
With Cc1ccc(CN2C(=O)c3ccccc3Sc3ccc(C(=O)NCCCN4CCOCC4)cc32)cc1 the survival was 126% (inactive).
For CCCCCCSc1ncc(C#N)c(N)n1, the survival was 84% (inactive).
COc1ccc(-c2nc3ccccc3s2)cc1NC(=O)COc1cccc(C)c1 was tested, and the survival was 16% (active).
For Clc1cccc(-c2ccc(CNCCSc3nnnn3-c3ccccc3)o2)c1, the survival was 30% (active).
In the case of COc1cccc(C(=O)NCC(c2ccc(N(C)C)cc2)N2CCCC2)c1OC (stereo not drawn), the survival was 94% (inactive).
With Cc1ccc(C)c(Nc2nn3c(=O)c4ccc(C(=O)NCc5ccccc5)cc4nc3s2)c1 the survival was 55% (inactive).
With CC(=O)N1c2ccccc2C(=O)C1N1CCN(c2cccc(C)c2C)CC1 (stereo not drawn) the survival was 80% (inactive).
With O=C(CSc1nc(-c2ccccc2)nc2c1CCCC2)c1ccc(F)cc1 the survival was 83% (inactive).
With COc1ccc(-c2nsc(NC(=O)C(C)Oc3ccc(Cl)c(C)c3)n2)cc1 (stereo not drawn) the survival was 45% (active).
With CCOC(=O)c1[nH]c2ccccc2c1NC(=O)c1cc(OCC)c(OCC)c(OCC)c1 the survival was 97% (inactive).
